KinaseGlo FLuc – counter-screen: inhibitors of Kinase-Glo firefly luciferase; Kinase-Glo luciferase, ATP luminescence, 8 min; Potency, µM (top dose mostly 38.3 µM), without a hit: top-dose activity change, negative = inhibition, actives largely listed as inhibitors; 200,000 tested, 0.28% active; AID 1379; further: on the % scale 0 is the no-effect control and ±100 the full control effect; nearly all actives have a fitted effect of over 60% in size
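Light output from Kinase-Glo luciferase with luciferin and 10 uM ATP in 50 mM imidazole pH 7.2, KCl, MgCl2, Tween 20, BSA; compound pin-delivered, 8-min ambient incubation, then luminescence read.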
ELG1 genotox – inducers of genotoxicity in HEK293T ELG1-luciferase cells | AID 504466 | HEK293T ELG1-luciferase reporter, luminescence, 16 h | 330,000 tested, 1.3% active | Potency, µM (series often up to 46 µM), for the others: at the highest dose activity change, positive = activation, most hits filed as activators; further: % of control where 0% means no effect; nearly all actives have a fitted effect of over 60% in size
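Genotoxic stress is detected as increased luminescence from luciferase-tagged ELG1 in HEK293T cells, measured with ONE-Glo after a 16 hr treatment at 37 °C.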
SMN2 splice up – increases expression of the SMN2 splice variant. HEK293 SMN2-luciferase splicing reporter, luminescence, 30-36 h. Potency, µM (titrated, usually from 46.1 µM), for the others: top-dose activity change, positive = activation, usual class: activators. 210,000 tested, 2.8% active. AID 1458; further: % of control where 0% means no effect; nearly all actives have a fitted effect of over 55% in size
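HEK293 cells carry an SMN2 minigene-luciferase reporter in which exon 7 inclusion puts luciferase in frame. Cells were seeded at 2000 cells/well, attached for 10-12 hours, then exposed to compounds for 30-36 hours at 37C before ONE-Glo luminescence.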
Rab9 promoter act – activates the Rab9 promoter | Huh7 Rab9 promoter-luciferase reporter, luminescence, 24 h | Potency, µM (doses to about 9.22 µM), for the others: at the highest dose activation, negative = inhibition, usual class: activators | 320,000 tested, 2.8% active | AID 485297; further: % of control where 0% means no effect; nearly all actives have a fitted effect of over 60% in size
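Quantitative HTS format; Huh7 Rab9-luciferase reporter cells (1500/well) receive compound 2 h post-plating, incubate 24 h at 37 °C, then get luciferase reagent for 10 min before luminescence reading.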
FLuc modulator – inhibits or activates purified firefly luciferase, miR-21 counter-screen; P08659; purified FLuc, Km substrates, luminescence inhibition; Potency, µM (doses to about 57.5 µM), for inactives: at the highest dose activity change, negative = inhibition, usual class: inhibitors; 360,000 tested, 6.9% active;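 further: plate controls were vehicle for no effect and reference inhibitor for full effect; nearly all actives have a fitted effect of over 55% in size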
Target sequence (P08659 whole entry, looked up): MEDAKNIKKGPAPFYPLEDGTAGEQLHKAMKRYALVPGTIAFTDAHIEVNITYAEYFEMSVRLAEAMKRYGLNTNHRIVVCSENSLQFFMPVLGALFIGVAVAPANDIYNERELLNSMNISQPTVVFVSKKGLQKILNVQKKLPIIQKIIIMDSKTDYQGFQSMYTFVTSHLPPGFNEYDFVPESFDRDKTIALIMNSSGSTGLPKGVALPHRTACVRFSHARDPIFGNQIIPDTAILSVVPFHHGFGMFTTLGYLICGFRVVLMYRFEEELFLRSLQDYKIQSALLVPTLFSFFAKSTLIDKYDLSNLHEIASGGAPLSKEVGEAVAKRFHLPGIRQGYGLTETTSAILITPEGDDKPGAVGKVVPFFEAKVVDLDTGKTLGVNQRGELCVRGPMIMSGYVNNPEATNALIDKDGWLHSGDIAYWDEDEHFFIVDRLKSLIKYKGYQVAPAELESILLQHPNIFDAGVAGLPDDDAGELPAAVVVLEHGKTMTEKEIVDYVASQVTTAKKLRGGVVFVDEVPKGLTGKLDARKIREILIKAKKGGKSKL
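Purified P. pyralis luciferase, 10 nM final, with Km-level 10 uM D-luciferin and 10 uM ATP in 50 mM Tris acetate pH 7.5, 10 mM Mg acetate, 0.01% Tween-20, 0.05% BSA; 6-point qHTS titration about 60 µM downward; luminescence read.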
NPC1 prom act – activates the NPC1 promoter. Huh7 NPC1 promoter luciferase reporter, 24 h. Potency, µM (titrated, usually from 9.22 µM), without a hit: at the highest dose activation, hits mostly activators. 320,000 tested, 2.4% active; further: % of control where 0% means no effect; nearly all actives have a fitted effect of over 60% in size
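NPC1 promoter–luciferase Huh7 cells; 24 h compound; luminescence.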
An asterisk follows results filed as active; ? = inconclusive; . = no result shown. In the library only some 7.5% were active in any assay of this set; here they are far more common. The call rests on the fitted dose curve; in most records, active means well fitted curve in the direction sought with a large enough effect; inconclusive means small, poorly fitted or top-dose-only effect, or another doubt; inactive means no such curve, though single readings can be large; an effect the other way counts as inactive or inconclusive. Potency means the concentration at half of the fitted maximal effect.

SMILES	KinaseGlo FLuc	ELG1 genotox	SMN2 splice up	Rab9 promoter act	FLuc modulator	NPC1 prom act
N=c1oc2ccc(Br)cc2cc1C(=O)NCc1ccccc1	.	13.9%	.	6.0%	-0.8%	-5.9%
Cc1ccc(CNC(=O)C2(S(=O)(=O)c3ccc(C)cc3)CC2)cc1	.	-7.2%	.	5.3%	5.0%	-3.0%
O=C(CSc1nnc(Nc2ccccc2)s1)NN1C(=O)NC2(CCCCC2)C1=O	9.9%	0.8%	-5.8%	-6.0%	19µM*	3.0%
N#CC(C(=O)Nc1ccccc1)=C1Nc2ccccc2N1	-0.2%	4.6%	-26.3%	18.6%	21.3µM*	-0.9%
Cc1ccccc1-c1nnc(NC(=O)c2cc3ccccc3oc2=O)s1	1.5%	5.1%	-40.6%	1.4%	-0.7%	1.6%
O=C(O)c1ccc(NC2=C(Cl)C(=O)c3ccccc3C2=O)cc1	.	-15.6%	.	-42.1%	?	-32.5%
CCc1ccc2ncc3c(-c4ccc(F)cc4)nn(CC(=O)NC4CCCCC4)c3c2c1	.	.	.	.	1.1%	.
CCc1nn2c(=O)c(S(=O)(=O)Nc3ccc(C)c(C)c3)c(C)nc2s1	.	.	-13.5%	.	-5.7%	.
N#Cc1cc2c(nc1SCC(=O)O)CCCCC2	.	0.6%	.	-0.4%	-5.1%	-6.1%
Cc1ccc2c(C(=O)N3CCN(c4ccccc4)CC3)cc(-c3cccnc3)nc2c1C	0.5%	-3.4%	9.8%	-5.6%	-2.2%	-6.6%
COc1cccc(/C=C2\Oc3cc(OC(=O)N4CCOCC4)ccc3C2=O)c1	.	5.2%	.	22.3%	6.01µM*	19.7%
CCN1C(=O)c2ccccc2Sc2ccc(NC(=O)c3ccc(C#N)cc3)cc21	.	.	.	.	-2.9%	.
O=C(NCc1ccc(F)cc1)C1CCCN(c2ncnc3onc(-c4ccc(F)cc4)c23)C1 (stereo unspecified)	.	.	.	.	-8.6%	.
O=C(Nc1cccnc1)c1ccc2c(c1)C(=O)N(CC1CCCO1)C2=O (stereo unspecified)	-0.6%	-0.4%	-3.3%	-1.0%	2.8%	-4.4%
Cc1ccc(N=Nc2c(N)n(-c3ccccc3)[nH]c2=O)cc1	-10.6%	?	?	?	4.78µM*	?
COc1cc2cc(C(=O)Nc3ccc4c(c3)OCCO4)[nH]c2cc1OC	.	?	.	14.7%	12µM*	29.2%
COCc1cc(C)nc(NC2CC(C)(C)NC(C)(C)C2)c1C#N	.	-4.6%	.	0.9%	-1.6%	-2.2%
COCCN(CCOC)c1ncnc2c1cnn2-c1ccccc1	.	5.9%	.	15.6%	-14.7%	5.0%
CCC(=O)c1ccccc1OCCCCn1cncn1	.	-3.9%	.	-2.3%	-1.7%	-3.8%
COc1cccc(/C=N/NC(=O)c2cccc(N3CCCC3=O)c2)c1	.	4.11µM*	.	?	9.53µM*	?
Cc1cc(S(=O)(=O)NCCc2csc(-c3cccc(F)c3)n2)ccc1F	.	.	.	.	-12.3%	.
COc1ccc(NC(=O)c2cn3c4c(ccc(Cl)c4c2=O)OC(C)C3)cc1OC (stereo unspecified)	.	.	.	.	-1.4%	.
COc1ccc(S(=O)(=O)c2nnn(-c3ccc(C(C)C)cc3)c2C)cc1	.	.	-13.5%	.	1.8%	.
CC(=O)NC(=S)Nc1sc2c(c1C(N)=O)CCC(C)C2 (stereo unspecified)	-0.6%	?	.	1.58µM*	9.53µM*	2.82µM*
CC(=O)c1sc(NCc2ccccc2)nc1C	.	10.2%	.	17.3%	-11.6%	8.9%
SMILES	KinaseGlo FLuc	ELG1 genotox	SMN2 splice up	Rab9 promoter act	FLuc modulator	NPC1 prom act
O=C(Nc1nc(-c2ccc(Cl)s2)cs1)c1ccco1	-1.9%	?	?	3.16µM*	15.1µM*	?
O=C(Cn1ccc(C(F)(F)F)n1)N/N=C/c1ccc2c(c1)OCO2	.	?	.	6.0%	19µM*	23.4%
Cc1cccc(-n2ncc3c(N4CCCc5ccccc54)ncnc32)c1	-3.1%	2.31µM*	12.6µM*	2µM*	5.36µM*	2.82µM*
COc1cccc([C@@H]2Oc3ccc(OC)cc3C(=O)[C@H]2O)c1	2.6%	7.31µM*	5.01µM*	?	-22.7%	?
N=c1oc2cc(O)ccc2cc1C(=O)Nc1ccc(Br)cc1	.	17.0%	.	1.41µM*	2.69µM*	1.78µM*
CC(C)(C)c1ccc(C(=O)Nc2cnccn2)cc1	2.5%	0.651µM*	28.2µM*	0.562µM*	1.35µM*	1.78µM*

Screening data: PubChem, National Center for Advancing Translational Sciences (NCATS)
